Screening results: PubChem BioAssay, National Center for Advancing Translational Sciences (NCATS)
HEK293 tox: cytotoxicity counter-screen for GLP-1 receptor inverse agonists | HEK293 cAMP-luciferase reporter cells, luminescence, 24 h | Potency, µM (titrated, usually from 38.3 µM), actives largely listed as inhibitors | actives 0.13% (n = 410,000);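 note: loss of luciferase light is scored as toxicity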
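Step one: seed cells (200 cells/uL, DMEM with 10% Nu serum, 1% pen-strep). Step two: 12-hour incubation at 37 deg C. Step three: pin 23 nL compound, incubate 24 hr. Step four: add luciferase reagent, read luminescence 12 min later.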
ClpP mod: qHTS Assay for Activators of ClpP | AID 651965, 2013 | actives 1.9% (n = 340,000) | purified B. subtilis ClpP, FRET peptide cleavage, 20 min | Potency, µM (titrated, usually from 57.5 µM); active = well fitted falling curve with a large enough effect; inconclusive = small, poorly fitted or top-dose-only effect; inactive = no such curve, though single readings can be large or run the other way; note: the source files actives as falling curves though it sought activators and does not explain the sign; nearly all actives have a fitted effect of over 65% in size
Target sequence (P80244 whole entry, looked up): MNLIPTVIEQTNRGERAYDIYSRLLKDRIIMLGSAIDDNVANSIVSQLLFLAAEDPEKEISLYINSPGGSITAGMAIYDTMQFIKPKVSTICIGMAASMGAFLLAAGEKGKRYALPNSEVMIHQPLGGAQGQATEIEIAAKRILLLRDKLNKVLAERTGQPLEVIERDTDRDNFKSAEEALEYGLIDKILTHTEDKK
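Buffer: 100 mM Tris/HCl pH8, 100 mM KCl, 0.05% low protease BSA, 2.5% glycerol, 0.01% Tween-20. ClpP 10 microg/mL final; 20 min RT; delta FRET normalized to ADEP and DMSO controls.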
DRD3 antagonist: D3 dopamine receptor (human) antagonism; P35462; D3R cells, DiscoveRx beta-arrestin luminescence, antagonist mode; active compounds read low; max response, negative = inhibition, %; actives 2.5% (n = 360,000); AID 652054; in the data active = max response below about -50%; inconclusive = no clear call, values can overlap the other calls
Target sequence (P35462 whole entry, looked up): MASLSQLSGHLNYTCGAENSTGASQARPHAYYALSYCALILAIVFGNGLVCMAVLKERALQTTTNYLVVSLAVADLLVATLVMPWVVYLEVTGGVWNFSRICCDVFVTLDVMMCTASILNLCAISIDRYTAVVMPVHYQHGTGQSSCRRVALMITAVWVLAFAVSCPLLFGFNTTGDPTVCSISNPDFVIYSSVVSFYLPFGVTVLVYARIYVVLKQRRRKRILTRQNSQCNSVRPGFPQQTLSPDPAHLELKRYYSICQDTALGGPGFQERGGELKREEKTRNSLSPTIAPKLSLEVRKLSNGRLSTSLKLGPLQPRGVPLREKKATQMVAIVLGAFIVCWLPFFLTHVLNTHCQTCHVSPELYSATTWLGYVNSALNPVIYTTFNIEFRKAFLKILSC
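Cells expressing the human receptor were seeded at 1500 cells/well, incubated overnight at 37 degrees C in 5% CO2, then exposed to library compounds with dopamine controls for 90 minutes at 37 degrees C before luminescent detection.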
GLP1R inv ag: GLP-1 receptor (human) inverse agonism | P43220 | HEK293 GLP-1R CRE-luciferase, luminescence, 24 h; GLP-1R form is constitutively active | Potency, µM (titrated, usually from 38.3 µM), hits mostly inhibitors | actives 1.6% (n = 410,000) | AID 624417; note: nearly all actives have a fitted effect of over 55% in size
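Inverse agonism was detected as reduced cAMP-driven luciferase luminescence after 24 h compound treatment. The cells were HEK293 clones expressing constitutively active human GLP-1R with the reporter. Reporter-only and GPR119 cell lines served as counterscreen controls.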
DRD3 agonist: D3 dopamine receptor (human) agonism | P35462 | D3R DiscoveRx beta-arrestin cells, luminescence, 90 min | max activation, % | actives 0.58% (n = 410,000) | AID 652048; in the data active = max activation above about 30%
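Agonist-mode cell screen: cells plated at 1500/well and incubated overnight at 37 °C, then exposed to library compounds for 90 min at 37 °C. Detection reagent was added for 30–60 min at room temperature, and luminescence was read.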
GLP1R ag: GLP-1 receptor (human) agonism | HEK293 GLP-1R CRE-luciferase, luminescence, 4-6 h; cells express a hypersensitive GLP-1R form | Potency, µM (highest dose often 45.6 µM), most hits filed as activators | actives 0.007% (n = 380,000)
Hits are given with their value; . = inactive; ? = inconclusive; / = no result given. The list is not random: actives were taken first. Their share in the collection is about 5.7%. Unless noted, calls come from the whole dose curve; as a rule, active = well fitted curve in the direction sought with a large enough effect; inconclusive = small, poorly fitted or top-dose-only effect, or another doubt; inactive = no such curve, though single readings can be large; an effect the other way counts as inactive or inconclusive.

SMILES | HEK293 tox | ClpP mod | DRD3 antagonist | GLP1R inv ag | DRD3 agonist | GLP1R ag
COc1ccccc1C(=O)NCCC(=O)NC(C)c1ccc(-n2ccnc2)cc1 (stereo unspecified) | . | . | . | . | . | .
CCOc1ccc(CN2C(=O)c3ccccc3Sc3ccc(C(=O)NCCCN4CCOCC4)cc32)cc1 | ? | . | . | 12.6µM | . | .
CCN1CCN(C(=O)c2ccc3nc(-c4ccccc4)c(-c4ccccc4)nc3c2)CC1 | . | 16µM | . | ? | . | .
Cn1c(CCCCCN)nc2ccccc21 | . | . | -64 | . | . | .
CN(C)CC(CCC(CN(C)C)C(=O)c1ccccc1)C(=O)c1ccccc1 (stereo unspecified) | ? | . | -80.3 | ? | . | .
Cc1ccc(S(=O)(=O)N/N=C/c2ccc3nccnc3c2)cc1 | . | . | ? | . | 51.8 | .
COc1cc(/C=N/NC(=O)c2ccccn2)ccc1OC(=O)c1ccccc1Br | 11.2µM | . | . | ? | . | .
CCN1C(=O)c2ccccc2S(=O)c2ccc(C(=O)N3CCN(c4cc(Cl)ccc4C)CC3)cc21 (stereo unspecified) | . | . | / | ? | . | .
CC1CCN(C(=S)c2cn(Cc3ccccc3F)c3ccccc23)CC1 | . | . | . | 10µM | . | .
CCC[C@@H]1C[C@@H](C(=O)N[C@@H]([C@H]2O[C@H](SC)[C@H](OP(=O)(O)O)[C@@H](O)[C@H]2O)[C@H](C)Cl)N(C)C1 | / | / | / | / | . | /
CNC(=O)COc1ccccc1C(=O)Nc1ccccc1 | / | . | / | / | / | /
Cc1ccc(OCCCSc2nc(-c3ccc(C(C)(C)C)cc3)nc3cc(=O)[nH]n23)cc1C | . | . | / | . | 33 | /
COCCN(Cc1ccccc1)C(=O)c1cccc(S(=O)(=O)N2CCN(c3ccc(F)cc3)CC2)c1 | . | . | . | ? | . | .
CCc1cccc(NC(=O)Cn2c(-c3ccc(F)cc3)cc(C(C)=O)c2C)c1 | . | . | / | ? | . | /
COc1ccc(OCCSc2nnc(CCNC(=O)c3ccc(Cl)c(Cl)c3)n2C)cc1 | . | . | . | 10µM | . | .
c1cc(-c2cccs2)nc(-c2cccs2)c1 | . | / | . | . | . | .
CO/N=C1/CC2(CC3CC(C/C=C(/C)CC(C)/C=C\C=C4\COC5C(O)C(C)=CC(C(=O)O3)C45O)O2)OC(/C(C)=C/C(C)C)C1C (stereo unspecified) | / | / | / | / | / | .
CC(=O)Nc1ccc(/C=N/OCC(=O)Nc2ccc(C)cc2)cc1 | . | . | . | . | . | .
CCCCCCCCCCCCCCCC[N+](C)(C)Cc1ccccc1 | / | / | / | / | . | .
CCCC12CN3CC(CCC)(CN(C1)C3c1c[nH]c3ccccc13)C2=O (stereo unspecified) | . | . | / | . | . | /
CSC1=C(C#N)C(C)C2=C(CC(C)(C)CC2=O)N1 (stereo unspecified) | . | . | . | ? | . | .
c1ccc2c(c1)NC1(CCCCCC1)n1c-2nc2ccccc21 | . | . | . | . | . | .
CCOC(=O)C1CCN(C(=O)c2cnn3c(C)cc(C)nc23)CC1 | . | 32µM | . | . | . | .
Cc1nn(-c2ccccc2)c2sc(C(=O)OCc3nnc(-c4ccccc4)o3)cc12 | . | 14.1µM | . | . | . | .
CC(=O)N(CCc1ccccc1C)Cc1cc2cc3c(cc2[nH]c1=O)OCO3 | . | 28µM | ? | . | . | .
SMILES | HEK293 tox | ClpP mod | DRD3 antagonist | GLP1R inv ag | DRD3 agonist | GLP1R ag
COC(=O)C1(C)CCCC2(C)c3cc(OC)ccc3C(=O)C(Br)C12 (stereo unspecified) | . | . | . | ? | . | .
O=S(=O)(c1ccccc1)N1CCN(C(c2ccccc2)c2ccc(OC(F)(F)F)cc2)CC1 (stereo unspecified) | . | . | . | 10µM | . | .
CCc1nn2c(=O)cc(COc3ccc(/C=C(\C#N)C(=O)Nc4ccc(F)cc4)cc3OC)nc2s1 | . | . | / | . | . | .
CCC1Oc2ccc(C)cc2N(CC(=O)NC2CCCCC2)C1=O (stereo unspecified) | . | / | . | . | . | .
O=c1c2ccccc2sn1-c1cccc(Cl)c1 | ? | . | ? | ? | . | .
Cc1cc(OCCN2CCCC2)ccc1[N+](=O)[O-] | . | . | -63 | . | . | .
CCOC(=O)C1(C)CCCN1C(=O)c1snnc1C (stereo unspecified) | . | . | -51 | . | . | .
COc1ccc(CCNC(=O)CCc2c(C)nc3c4c(C)cc(C)nc4nn3c2C)cc1OC | . | ? | / | . | . | /
CCOc1ccc(N2CC(C(=O)N3CCN(c4ccccn4)CC3)CC2=O)cc1 (stereo unspecified) | . | 20µM | . | . | . | .
CCOC(=O)c1cc2c(=O)n3ccccc3nc2n(CC2CCCO2)c1=NC(=O)c1ccccc1OCC (stereo unspecified) | . | . | / | . | . | /
COc1ccc(C(=O)CSc2nnc(CNc3ccc(C)cc3C)n2Cc2ccco2)cc1 | . | . | . | . | . | .
CC(C)c1ccc(/C=C/C(=O)Nc2nc3ccc([N+](=O)[O-])cc3s2)cc1 | . | . | . | . | . | .
O=C(COc1ccc(Cl)cc1)NCC(c1ccco1)S(=O)(=O)c1ccc(F)cc1 (stereo unspecified) | . | . | / | . | . | /
Cc1ccc(S(=O)(=O)/N=C2\C=C(Nc3cccc(C(=O)O)c3)C(=O)c3ccccc32)cc1 | ? | . | ? | . | . | .
COc1ccccc1-c1c(C)nn2c(N3CCN(c4ccc(F)cc4)CC3)cc(C)nc12 | . | . | / | . | . | /
CC(CCC(C)C(C)(C)C)[C@@H]1CC[C@H]2C3C[C@H](OS(O)(=S)=S)[C@H]4C[C@H](OS(O)(=S)=S)[C@@H](OS(O)(=S)=S)C[C@]4(C)[C@H]3CC[C@]12C (stereo partly specified) (tested in a mixture with another compound) | ? | . | -83.0 | ? | . | .
O=C(CCCSc1nc2ccccc2[nH]1)NC(c1ccccc1)c1ccccc1 | . | . | . | 8.91µM | . | .
COC(=O)C1CCN(S(=O)(=O)c2ccc(N3CCCCS3(=O)=O)cc2)CC1 | . | . | / | . | . | /
CCc1cccc2c(C(O)c3c[nH]c4ccccc34)c[nH]c12 (stereo unspecified) | / | . | / | / | / | /
CCOc1ccc(N2CC(C(=O)Nc3ccc(S(=O)(=O)N4CCCC4)cc3)CC2=O)cc1 (stereo unspecified) | . | / | . | . | . | .
CC(C)Oc1ccc(Br)cc1/C=N\NC(N)=S | 2.5µM | . | . | 3.2µM | . | .
